Source: PubChem BioAssay
Only some compounds are listed: those with a hit (about 4.1% of all), similar ones and a draw of the others.
Gli-Sufu block: Gli-Sufu pathway antagonists, primary screen, luciferase luminescence, Sufu-KO-LIGHT cells, uHTS; actives 0.74% (n = 340,000); AID 588413, 2011; Sufu-KO-LIGHT fibroblasts, Gli luciferase reporter luminescence; inhibition, % at 5 µM;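 active means inhibition above about 55%, limit read from the data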;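 further: 0% = DMSO-treated cells and 100% = wells with medium but no cells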
KLF5 inh: KLF5 expression inhibitors, primary screen, DLD-1 cells, luminescence | actives 0.23% (n = 290,000) | inhibition, % at 5 µM | DLD-1 KLF5 promoter-luciferase reporter;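 active means inhibition above a per-plate limit of that plate's mean compound inhibition plus 3 SD, cut at about 60% in these data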;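 further: 0% = DMSO wells and 100% = LY294002 at 200 µM; higher means less KLF5 promoter-driven luciferase light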
Mdm2 MdmX PPI: inhibitors of human Mdm2-MdmX association, primary screen, cell-based, luminescence, split luciferase, SaOS-2, uHTS; actives 3% (n = 330,000); inhibition, % at 8 µM; SaOS-2 split-luciferase Mdm2/MdmX complementation; Protein Mdm4 (Homo sapiens) + E3 ubiquitin-protein ligase Mdm2 (Homo sapiens), …;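 active means inhibition of at least 50% at 8 µM in the primary screen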
Target sequence (O15151 whole entry, looked up): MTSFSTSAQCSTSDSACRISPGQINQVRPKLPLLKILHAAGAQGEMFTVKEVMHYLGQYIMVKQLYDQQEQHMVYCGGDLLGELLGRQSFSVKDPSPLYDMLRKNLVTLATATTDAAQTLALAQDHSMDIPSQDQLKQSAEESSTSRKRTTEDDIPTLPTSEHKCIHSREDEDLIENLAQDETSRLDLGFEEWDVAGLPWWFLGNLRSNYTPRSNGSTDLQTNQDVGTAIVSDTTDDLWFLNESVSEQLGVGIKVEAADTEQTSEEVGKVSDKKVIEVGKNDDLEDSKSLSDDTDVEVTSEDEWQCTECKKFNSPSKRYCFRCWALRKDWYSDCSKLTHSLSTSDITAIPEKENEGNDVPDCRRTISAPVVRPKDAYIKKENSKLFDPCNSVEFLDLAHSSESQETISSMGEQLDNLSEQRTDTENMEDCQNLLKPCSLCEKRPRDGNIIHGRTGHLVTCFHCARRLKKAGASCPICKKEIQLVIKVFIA
Target sequence (Q00987 whole entry, looked up): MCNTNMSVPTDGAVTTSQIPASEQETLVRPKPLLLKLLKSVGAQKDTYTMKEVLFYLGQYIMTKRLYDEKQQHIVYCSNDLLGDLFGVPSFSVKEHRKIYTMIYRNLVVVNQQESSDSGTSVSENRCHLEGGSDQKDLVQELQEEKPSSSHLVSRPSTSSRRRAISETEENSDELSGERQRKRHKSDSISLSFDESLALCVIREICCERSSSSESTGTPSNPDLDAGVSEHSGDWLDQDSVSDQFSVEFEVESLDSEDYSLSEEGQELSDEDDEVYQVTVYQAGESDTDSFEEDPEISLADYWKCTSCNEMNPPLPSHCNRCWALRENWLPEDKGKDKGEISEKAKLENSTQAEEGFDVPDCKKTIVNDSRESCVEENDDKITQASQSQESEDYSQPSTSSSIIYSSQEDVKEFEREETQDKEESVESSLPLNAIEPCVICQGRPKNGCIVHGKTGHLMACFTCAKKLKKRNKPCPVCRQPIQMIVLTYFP
697 NFkB inh: inhibitors of PMA/ionomycin-induced NF-kB reporter, 697 cells, primary screen, B-cell NF-kB inhibitor project, cell-based, luminescence, uHTS | 697 B-cell NF-kB luciferase reporter, 16 h | inhibition, % at 4 µM | actives 0.33% (n = 330,000) | AID 435022, 2010; in the data active means inhibition above about 35%
aSyn 5UTR inh: MLPCN primary screen, SNCA 5' untranslated region. alpha-synuclein 5'UTR reporter, inhibitor activity. inhibition, % (tested at 7.5 µM). actives 0.82% (n = 300,000); in the data active means inhibition above about 60%;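 further: H4 neuroglioblastoma cells stably carrying SNCA 5'UTR luciferase fusion; 0% = DMSO wells and 100% = positive control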
Jurkat NFkB inh: inhibitors of induced NF-kB luciferase reporter, primary screen, TCR NF-kB activation inhibitor project, cell-based, luminescence, uHTS | Jurkat, PMA/ionomycin-induced NF-kB luciferase reporter | inhibition, % at 4 µM | actives 0.53% (n = 330,000); in the data active means inhibition above about 50%
Gli-Sufu confirm: Gli-SUFU pathway antagonists, confirmation, single concentration, luciferase luminescence, Sufu-KO-LIGHT cells; AID 602428, 2012; Gli luciferase reporter; actives 40% (n = 2,500); inhibition, % at 5 µM; shares compounds with Gli-Sufu block;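 active means mean inhibition at 5 µM reaching about 45%, limit read from the data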;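 further: plate controls were DMSO-treated cells for no effect and wells lacking cells for full effect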
SufuKO cytotox: cytotoxicity in Sufu-KO-LIGHT cells, confirmation, cytotoxicity control for Gli-SUFU antagonist project, cell-based, ATP luminescence, single concentration; shares compounds with Gli-Sufu block; cytotoxicity, % at 5 µM; actives 32% (n = 2,500);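 active means mean cytotoxicity at 5 µM above about 25%, limit read from the data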;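 further: cells exposed to compound overnight for roughly 16 to 18 hours; plate controls were DMSO wells with cells for no effect and medium without cells for full effect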
Wnt3a cs: Wnt3a reporter signal inhibition, confirmation, counter-screen for Gli-SUFU antagonist project, Wnt-LIGHT cells, luminescence, single concentration. shares compounds with Gli-Sufu block. Wnt3a-driven luciferase reporter. inhibition, % at 6.25 µM. actives 20% (n = 2,500);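 active means mean inhibition above about 25%, limit read from the data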
An asterisk follows results filed as active; . = not tested or not shown.

SMILES	Gli-Sufu block	KLF5 inh	Mdm2 MdmX PPI	697 NFkB inh	aSyn 5UTR inh	Jurkat NFkB inh	Gli-Sufu confirm	SufuKO cytotox	Wnt3a cs
CC(=O)N(C)c1cccc(-c2ccc3nnc(C)n3n2)c1	56*	-12	-7	19	-2	-3	16	2	23
CN(C)c1ncnc2c1ccn2C1OC(CO)C(O)C1O (centres undefined)	62*	.	.	.	.	.	68*	48*	40*
CS(=O)(=O)N(CC(=O)NC1CCCCCC1)Cc1ccc(Cl)cc1	59*	-29	-36	4	9	-18	28	3	7
c1ccc(-c2cn(-c3ccccc3)c3[n+]2CCS3)cc1	65*	-8	19	-26	-3	18	64*	26*	13
Cc1cc(C)c2c(CN3CCCCC3)cc(=O)oc2c1	-2	-21	21	-5	-8	-17	.	.	.
O=C(O)C1CCCC2CN3CCc4c([nH]c5ccccc45)C3C(O)C21 (centres undefined)	0	-41	10	-5	3	4	.	.	.
CCOP(=O)(OCC)c1nc(-c2ccccc2)oc1NCc1ccccc1	6	-25	6	-12	36	1	.	.	.
CC(C)c1ccc(C(O)c2cnc(C(C)C)n2C)cc1 (centres undefined)	95*	19	-34	-58	-20	-24	10	2	-70
O=C(COc1ccc([N+](=O)[O-])cc1)NNC(=O)c1cccs1	4	13	-4	5	-78	9	.	.	.
c1ccc(-c2nnc(C3CC(c4ccncc4)=NO3)o2)cc1 (centres undefined)	-6	.	-2	12	-3	8	.	.	.
CC(=O)Nc1ccc(NC(=O)C(C)Sc2nc3ccccc3c(=O)n2CC2CCCO2)cc1 (centres undefined)	-1	.	18	25	-2	0	.	.	.
Fc1ccc(CNC(=S)Nc2cccc(C(F)(F)F)c2)cc1	-5	-21	12	-4	28	8	.	.	.
CC1(C)CC(N2CCCC2)=CC(=[N+]2CCCCC2)C1	82*	-12	-1	33	-56	36	85*	33*	42*
O=C(NCC1CCCO1)c1cc2ccccc2o1 (centres undefined)	-53	-60	9	-9	-48	2	.	.	.
CC(c1nnc(SCC(=O)Nc2cccnc2Cl)n1Cc1ccccc1)N(C)C (centres undefined)	-7	-11	21	-15	-12	-15	.	.	.
COc1cc(/C=C/C(=O)c2ccc(NS(=O)(=O)c3ccc(C)cc3)cc2)cc(OC)c1O	10	-2	.	.	-26	.	.	.	.
O=C(/C=C/c1ccco1)Nc1ccc(-c2nc3ccccc3[nH]2)cc1	67*	-38	.	.	89*	.	55*	8	-22
COc1ccc2nc3ccccc3nc2c1NC(=O)c1ccc(Cl)cc1Cl	71*	-18	6	-19	-12	-5	31	20	-26
Cc1ccc(NC(=O)Cn2nc(-c3ccccc3Cl)ccc2=O)c(Br)c1	57*	1	-36	-7	3	2	14	20	-7
CCCCN(C(=O)C1CCN(C(=O)c2ccccc2C)CC1)c1c(N)n(CC(C)C)c(=O)[nH]c1=O	-9	.	.	.	.	.	.	.	.
Cc1cccc(/C=N/n2c(C)nc3ccccc3c2=O)c1	24	-36	7	-21	-57	16	.	.	.
C=CCNS(=O)(=O)NC(=O)C1=C(N2CCCC2)COC1=O	-1	.	-15	-11	.	3	.	.	.
O=S(=O)(c1cccc(Cn2nnc(-c3ccccc3)n2)c1)N1CCOCC1	7	.	-3	6	.	-25	.	.	.
O=C(Nc1ccc(N2CCOCC2)cc1N1CCOCC1)c1cccc([N+](=O)[O-])c1	24	-25	13	14	11	15	.	.	.
Cc1cccc(C(=O)OCC(=O)N2CC(=O)Nc3ccccc32)c1C	-24	.	4	-5	.	-4	.	.	.
SMILES	Gli-Sufu block	KLF5 inh	Mdm2 MdmX PPI	697 NFkB inh	aSyn 5UTR inh	Jurkat NFkB inh	Gli-Sufu confirm	SufuKO cytotox	Wnt3a cs
COc1cccc(/C=C/c2ccncc2)c1OC	56*	-30	-26	-32	-33	-10	46*	21	-1
N#C/C(=C\c1ccc(-c2ccc([N+](=O)[O-])cc2)o1)C(=O)Nc1nc(-c2cccs2)cs1	70*	-21	9	9	-35	-11	80*	21	44*
CCOCCCN1CC(=O)N2[C@@H](Cc3c([nH]c4ccccc34)C2(C)C)C1=O	0	-17	7	7	13	4	.	.	.
Cn1c(SCC(=O)N(Cc2ccccc2)C(C)(C)C)nc2ccccc21	58*	-41	0	-49	6	-19	15	4	-15
Cc1nn(C)c(C(=O)NCc2ccc(Cl)cc2)c1Cl	63*	-19	15	-32	4	45	53*	29*	20
CNc1ccccc(-c2ccc3ccccc3n2)c1=O	54	-18	-8	-62	-140	-7	-76	19	-32
CCN1C(=O)C(O)(C2COC(C)(C)CC2=O)c2ccccc21 (centres undefined)	2	10	11	-5	-4	8	.	.	.
O=C(NC(=S)NC1C2CC3CC(C2)CC1C3)c1ccccc1 (centres undefined)	-7	-16	39	-14	-54	-5	.	.	.
COc1ccc(S(=O)(=O)N2CCN(C(=O)CC3CC4CCC3C4)CC2)cc1 (centres undefined)	-34	.	-4	9	.	9	.	.	.
